# Test results reported in PubChem BioAssay.
# Where “and” joins values, the source holds several entries; their conditions need not be identical. Identical values can stand only once. Calls of active or inactive are those of the source. Unless noted, no stated cut-off is given here; in the data, active means parasite load remaining mostly below about 12% (no sharp cut-off); inactive means mostly above about 10%.
# Tests used:
# [1] = hESC survival regulators, cell-based (AID 493140; call rule not given here;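 further: cells exposed to compounds for four days before counting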); conditions: human embryonic stem cell survival screen; stronger effect = higher value
# [2] = liver-stage malaria parasite growth inhibition, primary screen, cell-based, HepG2, luciferase luminescence, HepG2 viability (AID 624349);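 further: 100% = mean of DMSO negative control wells on the same plate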; conditions: P. berghei liver stage in HepG2, luciferase luminescence, concentration not given here; parasite load remaining: stronger effect = lower value; viability: measured here: HepG2 viability without parasites
# [3] = stimulators of nuclear beta-catenin in C2C12, primary screen, imaging, WNT3A-conditioned medium, mouse C2C12, NPC library (AID 1117326; in the data active means nuclear beta-catenin stimulation mostly above about 4.2%, no sharp cut-off; inactive means mostly below about 10%); conditions: stronger effect = higher value
# [4] = stimulators of insulin release from INS-1E, primary screen, cell-based, 5 mM glucose, NPC library (AID 1117329;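 active means compound raises insulin release from rat beta cells at 5 mM glucose, no numeric limit stated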); conditions: rat INS-1E insulin secretion, at 10 µM, stronger effect = higher value
# [5] = growth inhibition of GSK3B-pretreated HCT116 cells – cell-based, CellTiter-Glo, 0.2 to 20 µM (AID 1117336;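 active means compounds lowering colon cancer cell viability after pretreatment blocking the GSK3B kinase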); conditions: HCT116 viability after GSK3B inhibitor, at 20 µM, stronger effect = higher value
# [6] = inhibition of endothelial tube formation, primary screen, imaging, VEGF stimulated, CD31 staining, tube area, NPC library (AID 1117340;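 active means compound that reduces growth-factor-driven endothelial tube area in a mixed cell culture, no cutoff stated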); conditions: VEGF-stimulated ADSC/ECFC co-culture, at 10 µM, stronger effect = higher value
# [7] = glucagon-like peptide 1 release enhancers, primary assay, NCI-H716 cell line, NPC library (AID 1117341;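 active means compound raises GLP1 secretion from the human gut endocrine cells, with no numeric limit stated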); conditions: NCI-H716 cells, at 10 µM, stronger effect = higher value
# [8] = HCT116 colon cancer cell growth inhibition, primary screen, CellTiter-Glo luminescence, NPC library (AID 1117342;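 active means compounds that lower survival of HCT116 colon cancer cells in the luminescence readout, no numeric limit stated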); conditions: at 20 µM (top of the series)
# [9] = CellTiter-Glo luminescent readout of SW480 viability loss, NPC library primary (AID 1117343;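 active means compounds that lower viability of the colon cancer cells in the luminescence readout, with no numeric limit stated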); conditions: CellTiter-Glo luminescence; at 20 µM (top of the series) unless noted
# [10] = decreased DLD-1 cellular survival, CellTiter-Glo luminescent readout, NPC compound collection, primary HTS (AID 1117346;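 active means compounds that lower survival of DLD-1 colon cancer cells in the luminescence readout, no cutoff given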); conditions: DLD-1 viability, CellTiter-Glo luminescence; at 20 µM (top of the series)
# [11] = differential killing of epithelial or mesenchymal cells, primary screen, imaging, PC-3E GFP, TEM4-18 mCherry, co-culture (AID 1345086;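 active means compounds killing one labelled cell type while sparing the other, by normalised counts and ratio limits, not self-fluorescent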;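 on all read-outs here: cells exposed to compound for 72 h before imaging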;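 on red/green cell ratio (normalised): normalised mesenchymal count divided by normalised epithelial count so high means epithelial killing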); conditions: imaging cell counts, at 1 µM; for red/green cell ratio (normalised): actives lie on both sides, counts scaled to control wells, 1 = unselective
# [12] = sensitizers of A549 cells to miR-34 induction, primary screen, imaging, A549 dox-inducible miR-34, nuclei and caspase counts (AID 1347080;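 active means compounds whose cell count with miR-34 switched on is under 0.7 times the count with it off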); conditions: A549 miR-34 inducible, Hoechst nuclei count, 48 h
# [13] = LFS_MB_P medulloblastoma growth inhibition, cell-based, chromothripsis tumors, cisplatin or BGB combos (AID 1671449; in the data active means inhibition above about 80%;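 further: cells exposed for 96 hours; 0% = vehicle DMSO and 100% = killing by high DMSO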); conditions: LFS_MB_P medulloblastoma cells
# [14] = HDN33 neuroblastoma growth inhibition, cell-based, chromothripsis tumors, cisplatin or BGB combos (AID 1671450; in the data active means inhibition above about 80%;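 further: cells exposed to compound for four days; 0% = vehicle DMSO and 100% = cell killing by high DMSO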); conditions: HDN33 neuroblastoma cells, stronger effect = higher value
# [15] = ICB984 medulloblastoma cell growth inhibition, synergistic combos for chromothripsis tumors, cisplatin or BGB combos (AID 1671451; call rule not given here;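 further: cells exposed for 96 hours before readout; 0% = vehicle DMSO and 100% = killing by high DMSO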); conditions: ICB984 medulloblastoma cells, drug combinations, stronger effect = higher value
# [16] = HTB85 osteosarcoma cell growth inhibition, synergistic combos for chromothripsis tumors, BGB or cisplatin IC20 combos (AID 1671453; in the data active means inhibition above about 80%;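 further: cells exposed for 96 hours before readout; 0% = vehicle DMSO and 100% = high DMSO killing control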); conditions: HTB85 osteosarcoma cells, drug combinations, stronger effect = higher value
# [17] = MDA-MB-436 breast carcinoma cell growth inhibition, synergistic combos for chromothripsis tumors, BGB or cisplatin combos (AID 1671458; call rule not given here;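 further: cells exposed for 96 hours; 0% = vehicle DMSO and 100% = killing by high DMSO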); conditions: MDA-MB-436 breast carcinoma growth inhibition, drug combinations, stronger effect = higher value
# [18] = survival rescue of mitochondrial mutant cells in low glucose, primary screen, MELAS cybrids, Rieske KO mouse fibroblasts, CellTiter-Glo (AID 1508586;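 active means mean z-score across replicates of 1.96 or higher in either the MELAS or the Rieske mutant cell line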;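 further: z relative to plate mean and SD of compound and empty wells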)
# [19] = molecular target: NAD(+) hydrolase SARM1 (Homo sapiens) (UniProt Q6SZW1); experiment: SARM1 TIR NADase inhibitors, cell lysate, NAD-Glo luminescence (AID 1508614;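 active means compound whose remaining NAD level is above about 45 nM, limit read from the data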); conditions: SAM-TIR HEK293T lysate NADase, at 1 µM, stronger effect = higher value
# NAD(+) hydrolase SARM1 (Homo sapiens), sequence (Q6SZW1 whole entry, looked up): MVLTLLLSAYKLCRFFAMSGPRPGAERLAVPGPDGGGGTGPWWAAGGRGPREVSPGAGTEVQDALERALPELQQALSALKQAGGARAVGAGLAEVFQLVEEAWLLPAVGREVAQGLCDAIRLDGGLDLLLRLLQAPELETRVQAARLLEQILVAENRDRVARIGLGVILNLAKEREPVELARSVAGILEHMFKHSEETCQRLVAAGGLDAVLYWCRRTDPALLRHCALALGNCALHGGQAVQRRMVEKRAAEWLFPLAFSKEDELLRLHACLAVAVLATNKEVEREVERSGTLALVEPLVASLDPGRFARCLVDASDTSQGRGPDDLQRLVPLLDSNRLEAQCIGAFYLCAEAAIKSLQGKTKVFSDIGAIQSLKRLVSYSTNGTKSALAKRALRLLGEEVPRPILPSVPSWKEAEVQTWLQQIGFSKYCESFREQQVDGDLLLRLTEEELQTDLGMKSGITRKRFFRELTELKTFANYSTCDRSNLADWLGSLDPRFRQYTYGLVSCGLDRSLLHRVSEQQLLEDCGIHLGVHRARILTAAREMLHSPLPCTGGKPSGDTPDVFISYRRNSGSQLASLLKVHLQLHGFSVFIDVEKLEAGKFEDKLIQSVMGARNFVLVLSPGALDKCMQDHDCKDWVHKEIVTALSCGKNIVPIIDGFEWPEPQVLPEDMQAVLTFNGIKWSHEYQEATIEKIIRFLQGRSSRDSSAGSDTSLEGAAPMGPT
# [20] = measured here: epithelial PC-3E GFP cell survival
# [21] = measured here: mesenchymal TEM4-18 mCherry cell survival
# [22] = stronger effect = lower value, cell number ratio, induced over uninduced
# [23] = measured here: relative caspase fold change +Dox/-Dox
# [24] = measured here: total cells with miR-34 induction, stronger effect = lower value
# [25] = measured here: total cells without miR-34 induction
compound,measurement,setting,value
O=C(O)[C@H](O)[C@@H](O)[C@H](O[C@@H]1O[C@H](CO)[C@H](O)[C@H](O)[C@H]1O)[C@H](O)CO,survival,[1],11.8 (inactive)
same,parasite load remaining,[2],68% (inactive) and 86.7% (inactive)
same,viability,[2],96.5% and 74.2%
same,nuclear beta-catenin stimulation,[3]; at 10 µM,-1.5% (inactive)
same,nuclear beta-catenin stimulation,"[3]; stimulation, at 2 µM",-0.6%
same,insulin secretion stimulation,[4],5.9% (inactive)
same,viability decrease,[5],94.4% (active)
same,tube area decrease,[6],-14.9% (inactive)
same,GLP1 secretion stimulation,[7],-3.6% (inactive)
same,inhibition of viability,[8],93% (active)
same,viability decrease (inhibition),[9],94% (active)
same,viability decrease (inhibition),[10],99.7% (active)
same,red/green cell ratio (normalised),[11],1.06 (inactive)
same,normalised cell number,[11]; [20],1.17
same,normalised cell number,[11]; [21],1.23
same,fold change,[12]; [22],0.847 (inactive)
same,fold change,[12]; [23],1.47
same,cell count,[12]; [24],8980
same,cell count,[12]; [25],10600
CN1CCN(c2c(F)cc3c(=O)c(C(=O)O)cn4c3c2OCN4C)CC1,nuclear beta-catenin stimulation,[3]; at 10 µM,-0.6% (inactive)
same,nuclear beta-catenin stimulation,"[3]; stimulation, at 2 µM",-2.1%
same,insulin secretion stimulation,[4],-0.9% (inactive)
same,viability decrease,[5],7.3% (inactive)
same,tube area decrease,[6],-6.4% (inactive)
same,GLP1 secretion stimulation,[7],-0.1% (inactive)
same,inhibition of viability,[8],1.5% (inactive)
same,viability decrease (inhibition),[9],-15.8% (inactive)
same,viability decrease (inhibition),[10],-5% (inactive)
same,red/green cell ratio (normalised),[11],0.85 (inactive)
same,normalised cell number,[11]; [20],1.17
same,normalised cell number,[11]; [21],1
same,inhibition,"[13]; at 0.5 µM, stronger effect = higher value",-17.7% (inactive)
same,inhibition,"[13]; measured here: combination with BGB IC20, at 0.005 µM",-16.9%
same,inhibition,"[13]; measured here: combination with BGB IC40, at 0.005 µM",-17.4%
same,inhibition,"[13]; measured here: combination with BGB IC40, at 0.05 µM",-36.9%
same,inhibition,"[13]; measured here: combination with cisplatin, at 0.5 µM, stronger effect = higher value",-51.4%
same,inhibition,"[13]; measured here: combination with cisplatin, at 5 µM, stronger effect = higher value",-32.3%
same,inhibition,"[14]; BGB combo, at 5 µM",5.71%
same,inhibition,[14]; at 0.5 µM,-7.25% (inactive)
same,inhibition,"[14]; cisplatin combo, at 5 µM",-1.82%
same,inhibition,"[14]; measured here: with BGB IC20 combination, at 0.5 µM",5.2%
same,inhibition,"[14]; measured here: with cisplatin IC20 combination, at 0.5 µM",-12.1%
same,inhibition,"[14]; single agent, at 5 µM",-9.4%
same,inhibition,"[15]; BGB IC20 combo, at 0.005 µM",9.65%
same,inhibition,"[15]; BGB IC40 combo, at 0.005 µM",-1.21%
same,inhibition,"[15]; BGB IC40 combo, at 0.05 µM",1.28%
same,inhibition,[15]; at 0.5 µM,-28.8% (inactive)
same,inhibition,"[15]; cisplatin combo, at 0.05 µM",-1.48%
same,inhibition,"[15]; cisplatin combo, at 0.5 µM",-25.3%
same,inhibition,"[15]; cisplatin combo, at 5 µM",-7.68%
same,inhibition,"[15]; measured here: 5 uM single agent, at 5 µM",-17.3%
same,inhibition,[16]; at 0.5 µM,-12.7% (inactive)
same,inhibition,"[16]; measured here: with BGB IC20, at 0.5 µM",-22.2%
same,inhibition,"[16]; measured here: with BGB IC20, at 5 µM",-21.7%
same,inhibition,"[16]; measured here: with cisplatin IC20, at 0.5 µM",-26.4%
same,inhibition,"[16]; measured here: with cisplatin IC20, at 5 µM",-29.4%
same,inhibition,"[16]; single agent, at 5 µM",-8.81%
same,inhibition,[17]; at 0.5 µM,-16.5% (inactive)
same,inhibition,"[17]; measured here: BGB combination, at 0.5 µM",-13.3%
same,inhibition,"[17]; measured here: BGB combination, at 5 µM",-9.95%
same,inhibition,"[17]; measured here: cisplatin combination, at 0.5 µM",-29.6%
same,inhibition,"[17]; measured here: cisplatin combination, at 5 µM",-33.2%
C[C@H]1[C@H](NC(=O)/C(=N/OC(C)(C)C(=O)O)c2csc(N)n2)C(=O)N1S(=O)(=O)O (stereo in doubt),nuclear beta-catenin stimulation,[3]; at 10 µM,5% (inactive)
same,nuclear beta-catenin stimulation,"[3]; stimulation, at 2 µM",-0.4%
same,insulin secretion stimulation,[4],0.1% (inactive)
same,viability decrease,[5],-16.4% (inactive)
same,tube area decrease,[6],11.9% (inactive)
same,GLP1 secretion stimulation,[7],-1.9% (inactive)
same,inhibition of viability,[8],0.97% (inactive)
same,viability decrease (inhibition),[9],25.1% (inactive)
same,viability decrease (inhibition),[10],-11.3% (inactive)
same,red/green cell ratio (normalised),[11],1.32 (inactive)
same,normalised cell number,[11]; [20],0.82
same,normalised cell number,[11]; [21],1.08
Clc1ccc(C(Cn2ccnc2)OCc2ccsc2Cl)c(Cl)c1 (stereo not given),parasite load remaining,[2],37.3% (inactive) and 6.58% (inactive)
same,viability,[2],97.8% and 62%
same,nuclear beta-catenin stimulation,[3]; at 10 µM,4.5% (inactive)
same,nuclear beta-catenin stimulation,"[3]; stimulation, at 2 µM",0.7%
same,insulin secretion stimulation,[4],0.9% (inactive)
same,viability decrease,[5],100% (active)
same,tube area decrease,[6],110% (active)
same,GLP1 secretion stimulation,[7],10.8% (inactive)
same,inhibition of viability,[8],100% (active)
same,viability decrease (inhibition),[9],123% (active)
same,viability decrease (inhibition),[10],103% (active)
same,red/green cell ratio (normalised),[11],1.15 (inactive)
same,normalised cell number,[11]; [20],0.85
same,normalised cell number,[11]; [21],0.97
same,fold change,[12]; [22],0.919 (inactive) and 0.86 (inactive) and 0.892 (inactive)
same,fold change,[12]; [23],0.876 and 3.84 and 1.06
same,cell count,[12]; [24],7290 and 10300 and 7120
same,cell count,[12]; [25],7930 and 12000 and 7980
same,z-score,"[18]; MELAS cybrid survival, CellTiter-Glo 48 h, stronger effect = higher value",-0.0566 (inactive) and 0.885 (inactive) and 0.0763 (inactive)
same,z-score,"[18]; Rieske KO mouse fibroblast survival, CellTiter-Glo 72 h",-0.152 and 0.306 and -0.538
same,remaining NAD,[19],10 nM (inactive)
